Records with an inconclusive call do not appear. Some compounds were tested as several samples or in several runs, with calls that do not always agree. Activity calls are given as the source filed them. Rule for the calls, unless noted: active = hit-call score of the fitted dose curve at least 0.9, where 1 is the maximum; inconclusive = response in the unintended direction; inactive = score below 0.9.
Key:
[1] = target: Nuclear receptor subfamily 1 group I member 3 (Homo sapiens) (UniProt Q14994); assay: ATG_CAR_TRANS: Attagene TRANS-FACTORIAL HepG2 Assay for human Constitutive Androstane Receptor (CAR) (AID 2282969); conditions: HepG2 Attagene TRANS-FACTORIAL CAR reporter;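 note: activators raise reporter mRNA above DMSO so AC50 marks induction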
Nuclear receptor subfamily 1 group I member 3 (Homo sapiens), sequence (Q14994 whole entry, looked up, the tested form may be a part): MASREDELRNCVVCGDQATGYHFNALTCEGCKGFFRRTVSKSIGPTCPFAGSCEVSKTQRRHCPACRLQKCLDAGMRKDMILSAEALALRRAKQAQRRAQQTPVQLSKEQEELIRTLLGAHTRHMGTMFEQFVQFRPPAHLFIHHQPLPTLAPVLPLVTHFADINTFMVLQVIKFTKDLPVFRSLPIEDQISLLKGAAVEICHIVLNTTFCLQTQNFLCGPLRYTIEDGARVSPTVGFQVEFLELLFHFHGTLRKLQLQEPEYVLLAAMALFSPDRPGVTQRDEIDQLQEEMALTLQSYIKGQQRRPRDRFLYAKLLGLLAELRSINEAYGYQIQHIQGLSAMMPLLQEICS
How it was run: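 Readout is reporter mRNA induction, quantified by fluorescent primer extension and capillary electrophoresis after RT-PCR. Cells were HepG2 transiently carrying chimeric NR-Gal4 constructs with GAL4-UAS reporters, treated for 24 h; activity scored upward from DMSO.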

[2] = target: Glucocorticoid receptor (Homo sapiens) (UniProt P04150); assay: ATG_GR_TRANS: Attagene TRANS-FACTORIAL HepG2 Assay for human Glucocorticoid Receptor (GR) (AID 2282978); conditions: HepG2 Attagene TRANS GR reporter, mRNA transcription;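 note: activators score as hits since higher reporter transcript over DMSO is fitted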
Glucocorticoid receptor (Homo sapiens), sequence (P04150 whole entry, looked up, the tested form may be a part): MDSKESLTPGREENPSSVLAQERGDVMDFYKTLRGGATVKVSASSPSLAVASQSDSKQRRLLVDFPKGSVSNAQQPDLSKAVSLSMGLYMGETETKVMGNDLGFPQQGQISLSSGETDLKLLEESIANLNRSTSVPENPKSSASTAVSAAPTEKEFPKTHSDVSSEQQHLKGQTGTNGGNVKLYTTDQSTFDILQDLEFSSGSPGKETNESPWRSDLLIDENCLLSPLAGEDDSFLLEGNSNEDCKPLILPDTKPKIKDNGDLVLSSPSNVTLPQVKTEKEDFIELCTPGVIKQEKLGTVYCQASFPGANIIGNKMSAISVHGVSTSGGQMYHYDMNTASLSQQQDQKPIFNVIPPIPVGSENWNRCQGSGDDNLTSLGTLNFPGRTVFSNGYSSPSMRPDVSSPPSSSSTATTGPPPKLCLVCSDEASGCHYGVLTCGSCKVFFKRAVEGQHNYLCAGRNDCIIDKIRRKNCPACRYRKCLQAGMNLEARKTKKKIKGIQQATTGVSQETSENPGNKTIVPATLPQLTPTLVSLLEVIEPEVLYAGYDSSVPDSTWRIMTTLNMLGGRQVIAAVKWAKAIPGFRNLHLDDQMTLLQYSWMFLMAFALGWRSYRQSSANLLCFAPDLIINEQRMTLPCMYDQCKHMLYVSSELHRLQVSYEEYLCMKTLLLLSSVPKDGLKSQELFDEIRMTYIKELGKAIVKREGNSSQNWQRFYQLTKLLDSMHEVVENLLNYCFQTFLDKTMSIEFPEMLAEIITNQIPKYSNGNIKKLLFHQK
How it was run: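 HepG2 cells transiently transfected with multiplexed reporter units in which chimeric NR-GAL4 proteins drive GAL4-UAS reporters; 24 h compound exposure. Reporter mRNA measured by RT-PCR, 6-FAM labelling, HpaI digestion and capillary electrophoresis; gain-of-signal fitted versus DMSO.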

[3] = target: Oxysterols receptor LXR-alpha (Homo sapiens) (UniProt Q13133); assay: ATG_LXRa_TRANS: Attagene TRANS-FACTORIAL HepG2 Assay for human Liver X Receptor alpha (LXRa) (AID 2282980); conditions: HepG2 Attagene TRANS reporter, LXRa transactivation
Oxysterols receptor LXR-alpha (Homo sapiens), sequence (Q13133 whole entry, looked up, the tested form may be a part): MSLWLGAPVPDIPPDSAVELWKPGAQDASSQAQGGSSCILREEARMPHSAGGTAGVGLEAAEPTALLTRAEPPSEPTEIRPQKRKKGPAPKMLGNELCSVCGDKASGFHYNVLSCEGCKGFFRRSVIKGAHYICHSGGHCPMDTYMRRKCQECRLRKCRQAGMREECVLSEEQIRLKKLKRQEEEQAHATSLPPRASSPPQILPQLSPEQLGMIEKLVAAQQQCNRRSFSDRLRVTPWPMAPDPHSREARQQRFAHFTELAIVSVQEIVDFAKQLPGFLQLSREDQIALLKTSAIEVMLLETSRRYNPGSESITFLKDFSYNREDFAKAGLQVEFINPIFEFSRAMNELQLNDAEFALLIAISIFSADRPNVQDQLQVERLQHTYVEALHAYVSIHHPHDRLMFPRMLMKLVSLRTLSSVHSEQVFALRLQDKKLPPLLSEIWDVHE
How it was run: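 Read-out: reporter transcript levels by RT-PCR plus capillary electrophoresis, fluorescence intensity. Transiently transfected HepG2, exogenous NR-GAL4 chimera, GAL4-UAS reporters; 24 h compound exposure. Activity = increase over DMSO negative control.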

[4] = target: Nuclear receptor subfamily 4 group A member 2 (Homo sapiens) (UniProt P43354); assay: ATG_NURR1_TRANS: Attagene TRANS-FACTORIAL HepG2 Assay for human Nuclear Receptor Related Protein 1 (NURR1) (AID 2282985); conditions: HepG2 Attagene TRANS reporter, mRNA readout
How it was run: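 Cells: HepG2, transiently transfected. Exposure: 24 h. Detection: fluorescence of labelled RT-PCR products separated by capillary electrophoresis; upward fit versus DMSO.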

[5] = target: Retinoic acid receptor RXR-alpha (Homo sapiens) (UniProt P19793); assay: ATG_RXRa_TRANS: Attagene TRANS-FACTORIAL HepG2 Assay for human Retinoid X Receptor alpha (RXRa) (AID 2283012)
Retinoic acid receptor RXR-alpha (Homo sapiens), sequence (P19793 whole entry, looked up, the tested form may be a part): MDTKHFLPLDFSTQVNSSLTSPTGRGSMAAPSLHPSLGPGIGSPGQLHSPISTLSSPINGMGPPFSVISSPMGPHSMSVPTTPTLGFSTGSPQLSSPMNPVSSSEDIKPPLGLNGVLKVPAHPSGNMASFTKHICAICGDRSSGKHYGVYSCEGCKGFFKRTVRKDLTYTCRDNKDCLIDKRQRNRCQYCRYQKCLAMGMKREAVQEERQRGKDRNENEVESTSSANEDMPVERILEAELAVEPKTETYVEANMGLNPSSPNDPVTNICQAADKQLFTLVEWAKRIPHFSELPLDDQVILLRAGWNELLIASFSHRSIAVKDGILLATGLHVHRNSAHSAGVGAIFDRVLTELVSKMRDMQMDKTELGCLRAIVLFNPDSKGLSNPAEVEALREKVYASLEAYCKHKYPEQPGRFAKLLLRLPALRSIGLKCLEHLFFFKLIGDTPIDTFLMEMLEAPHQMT
How it was run: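 HepG2 cells transiently transfected with multiplexed GAL4-UAS reporter units and chimeric NR-GAL4 fusions, dosed 24 h. Reporter mRNA measured by RT-PCR, FAM labelling, HpaI digestion and capillary electrophoresis; gain-of-signal fitted relative to DMSO baseline.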

[6] = target: human Thyroid Receptor alpha (THRa1), THRA (gene 7067) (UniProt P10827); assay: ATG_THRa1_TRANS: Attagene TRANS-FACTORIAL HepG2 Assay for human Thyroid Receptor alpha (THRa1) (AID 2283014)
human Thyroid Receptor alpha (THRa1), THRA (gene 7067), sequence (P10827 whole entry, looked up, the tested form may be a part): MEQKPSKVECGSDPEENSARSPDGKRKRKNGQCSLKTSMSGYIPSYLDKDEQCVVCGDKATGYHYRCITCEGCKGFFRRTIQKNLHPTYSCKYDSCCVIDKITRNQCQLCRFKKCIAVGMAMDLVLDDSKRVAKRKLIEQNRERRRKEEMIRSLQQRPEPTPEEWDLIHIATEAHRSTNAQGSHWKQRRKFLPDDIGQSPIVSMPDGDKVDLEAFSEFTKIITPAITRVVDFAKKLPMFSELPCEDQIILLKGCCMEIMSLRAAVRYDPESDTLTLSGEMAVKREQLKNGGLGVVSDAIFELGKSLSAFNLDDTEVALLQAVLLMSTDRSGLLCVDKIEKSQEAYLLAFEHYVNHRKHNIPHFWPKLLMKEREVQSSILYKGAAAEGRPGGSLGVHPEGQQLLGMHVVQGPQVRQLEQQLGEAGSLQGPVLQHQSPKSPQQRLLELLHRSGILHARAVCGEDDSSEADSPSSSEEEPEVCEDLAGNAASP
How it was run: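 Transient HepG2 transfection, NR-Gal4 chimera driving GAL4-UAS reporters; 24 h compound exposure; total RNA, oligo(dT) RT, PCR, fluorescent primer extension, capillary electrophoresis. Upward direction vs DMSO control.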

[7] = target: human Vitamin D Receptor (VDR), VDR (gene 7421) (UniProt P11473); assay: ATG_VDR_TRANS: Attagene TRANS-FACTORIAL HepG2 Assay for human Vitamin D Receptor (VDR) (AID 2283022)
human Vitamin D Receptor (VDR), VDR (gene 7421), sequence (P11473 whole entry, looked up, the tested form may be a part): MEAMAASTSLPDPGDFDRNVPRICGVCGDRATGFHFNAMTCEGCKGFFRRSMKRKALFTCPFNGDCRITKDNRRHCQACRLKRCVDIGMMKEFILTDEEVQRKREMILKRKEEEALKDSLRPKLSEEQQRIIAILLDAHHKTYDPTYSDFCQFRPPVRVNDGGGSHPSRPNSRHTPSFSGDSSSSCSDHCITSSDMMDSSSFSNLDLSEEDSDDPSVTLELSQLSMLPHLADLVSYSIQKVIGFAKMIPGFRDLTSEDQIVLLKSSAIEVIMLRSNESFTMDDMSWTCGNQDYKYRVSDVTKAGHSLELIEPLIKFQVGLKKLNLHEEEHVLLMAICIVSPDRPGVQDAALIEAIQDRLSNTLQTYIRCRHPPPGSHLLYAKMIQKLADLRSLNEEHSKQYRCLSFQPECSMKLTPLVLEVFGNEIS
How it was run: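 RT-PCR/capillary electrophoresis read-out of reporter mRNA induction in transiently transfected HepG2; 24 h dosing; chimeric NR-Gal4 (TRANS format); gain-of-signal fit against DMSO baseline.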

[8] = ATG_XTT_Cytotoxicity: Cytotoxicity Assessment in the Attagene TRANS-FACTORIAL HepG2 Assay (AID 2283584)
How it was run: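 XTT readout of cell number in transfected HepG2 cells, 24 h post-dosing; DMSO serves as negative control and baseline, with activity taken as loss of viability signal.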

[9] = TOX21_p53_BLA_p3_viability: Viability Assessment in the Tox21 HCT-116 p53 Agonism Beta-lactamase Assay, Phase 3 (AID 2283593);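 note: cells exposed to compound for 16 h before reading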
How it was run: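 Cellular ATP was quantified by CellTiter-Glo luminescence, read after 30 min at room temperature. Beforehand, HCT116 cells (4000/well) received compound 5 h post-seeding, 217-fold diluted from DMSO, then incubated 16 h at 37C.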

[10] = TOX21_p53_BLA_p4_viability: Viability Assessment in the Tox21 HCT-116 p53 Agonism Beta-lactamase Assay, Phase 4 (AID 2283597);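 note: hits lower the luminescence signal meaning cytotoxicity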
How it was run: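 We seeded HCT116 p53 reporter cells at 4000/well and waited 5 h. We then added compounds in DMSO at a 217-fold dilution and incubated for 16 h. Viability was read as CellTiter-Glo luminescence after 30 min at RT.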

[11] = ACEA_ER_AUC_viability: ACEA Biosciences xCELLigence Real-Time Cell Analysis on Estrogen Receptor Agonism for Viability (AID 2283782);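 note: continuous compound exposure with impedance area under curve over 80 h; hit means loss of impedance signal meaning reduced cell growth or viability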
How it was run: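 T-47D; phenol red-free RPMI1640 + 10% CS-FBS; 8 conc., 1:4 serial, max 100 uM final, ≤0.5% DMSO; n = 2; continuous exposure; impedance monitored to 80 h post-dose; AUC vs DMSO.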

[12] = target: Oxysterols receptor LXR-beta (Homo sapiens) (UniProt P55055); assay: ATG_LXRb_TRANS: Attagene TRANS-FACTORIAL HepG2 Assay for human Liver X Receptor beta (LXRb) (AID 2282981); conditions: HepG2 Attagene TRANS GAL4-LXRb reporter, mRNA
Oxysterols receptor LXR-beta (Homo sapiens), sequence (P55055 whole entry, looked up, the tested form may be a part): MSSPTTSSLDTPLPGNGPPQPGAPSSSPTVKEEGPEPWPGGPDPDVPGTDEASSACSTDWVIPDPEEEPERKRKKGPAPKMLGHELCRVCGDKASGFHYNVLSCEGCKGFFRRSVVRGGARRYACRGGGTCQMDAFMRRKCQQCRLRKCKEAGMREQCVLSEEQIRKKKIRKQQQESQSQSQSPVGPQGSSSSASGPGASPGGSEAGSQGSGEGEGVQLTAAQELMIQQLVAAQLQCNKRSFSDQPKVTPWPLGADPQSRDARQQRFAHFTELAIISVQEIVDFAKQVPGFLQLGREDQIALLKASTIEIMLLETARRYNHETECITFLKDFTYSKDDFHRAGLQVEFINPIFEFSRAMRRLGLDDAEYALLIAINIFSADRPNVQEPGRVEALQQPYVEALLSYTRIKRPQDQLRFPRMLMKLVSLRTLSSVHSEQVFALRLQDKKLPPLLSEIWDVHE
How it was run: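 Cells: HepG2, transiently transfected with GAL4-UAS reporter units plus LXRb-Gal4 fusion. Treatment: 24 h. Detection: reporter mRNA by RT-PCR, 6-FAM labelling, HpaI digestion, capillary electrophoresis.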

[13] = target: Bile acid receptor (Homo sapiens) (UniProt Q96RI1); assay: ATG_IR1_CIS: Attagene CIS-FACTORIAL HepG2 Assay for human Nuclear Receptor Subfamily 1 Group H Member 4 (NR1H4), IR1 submotif (AID 2282946; active = hit-call score of the fitted dose curve at least 0.9, where 1 is the maximum; inactive = score below 0.9); conditions: IR1 reporter transcription, actives raise or lower the signal
How it was run: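 Cells (human HepG2) carry transiently transfected cis-promoter reporter transcription units. Compounds are incubated 24 h, total RNA is reverse-transcribed and amplified, and labelled fragments are resolved by capillary electrophoresis. Curves use DMSO as baseline.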

[14] = target: human RAR-related Orphan Receptor gamma (RORg), RORC (gene 6097) (UniProt P51449); assay: ATG_RORg_TRANS: Attagene TRANS-FACTORIAL HepG2 Assay for human RAR-related Orphan Receptor gamma (RORg) (AID 2283011)
human RAR-related Orphan Receptor gamma (RORg), RORC (gene 6097), sequence (P51449 whole entry, looked up, the tested form may be a part): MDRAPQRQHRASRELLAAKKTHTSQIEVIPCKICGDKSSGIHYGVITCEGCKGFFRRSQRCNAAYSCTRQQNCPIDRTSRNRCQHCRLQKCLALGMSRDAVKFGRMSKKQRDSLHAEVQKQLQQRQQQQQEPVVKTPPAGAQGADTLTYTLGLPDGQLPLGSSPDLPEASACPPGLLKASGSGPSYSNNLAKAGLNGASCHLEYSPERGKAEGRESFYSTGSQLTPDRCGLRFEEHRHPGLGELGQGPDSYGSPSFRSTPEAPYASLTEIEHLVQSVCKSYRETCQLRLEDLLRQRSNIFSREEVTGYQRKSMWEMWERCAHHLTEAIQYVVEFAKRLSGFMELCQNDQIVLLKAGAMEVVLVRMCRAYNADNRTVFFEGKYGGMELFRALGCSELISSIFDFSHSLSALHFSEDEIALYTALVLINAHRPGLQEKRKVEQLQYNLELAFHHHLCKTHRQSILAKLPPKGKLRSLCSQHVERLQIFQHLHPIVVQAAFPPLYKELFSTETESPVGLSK
How it was run: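 Transient MRTU transfection of HepG2 (TRANS format, exogenous NR-Gal4 chimera). 24 h dosing. Total RNA → oligo(dT) RT → PCR → 6-FAM labelling → HpaI cut → CE. Gain vs DMSO.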

[15] = ATG_PPRE_CIS: Attagene CIS-FACTORIAL HepG2 Assay for human Peroxisome Proliferator-activated Response Element (PPRE) (AID 2282958; active = hit-call score of the fitted dose curve at least 0.9, where 1 is the maximum; inactive = score below 0.9); conditions: HepG2 PPRE cis-element reporter, Attagene transcription factor profiling; actives raise or lower the signal
How it was run: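 HepG2 cells transiently transfected with multiplexed cis-element reporter units measure endogenous transcription factor activity. After 24 h compound exposure, reporter mRNA is quantified by RT-PCR, 6-FAM labeling, HpaI digestion and capillary electrophoresis; bidirectional fits are made against DMSO baseline.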

[16] = target: human Peroxisome Proliferator-activated Receptor alpha (PPARa), PPARA (gene 5465) (UniProt Q07869); assay: ATG_PPARa_TRANS: Attagene TRANS-FACTORIAL HepG2 Assay for human Peroxisome Proliferator-activated Receptor alpha (PPARa) (AID 2283001)
How it was run: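 Reporter transcripts from GAL4-UAS units in transfected HepG2 were quantified 24 h after dosing. Detection used reverse transcription, PCR, fluorescent primer extension and capillary electrophoresis, with DMSO as baseline.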

[17] = target: Peroxisome proliferator-activated receptor gamma (Homo sapiens) (UniProt P37231); assay: ATG_PPARg_TRANS: Attagene TRANS-FACTORIAL HepG2 Assay for human Peroxisome Proliferator-activated Receptor-gamma (PPARg) (AID 2283007)
Peroxisome proliferator-activated receptor gamma (Homo sapiens), sequence (P37231 whole entry, looked up, the tested form may be a part): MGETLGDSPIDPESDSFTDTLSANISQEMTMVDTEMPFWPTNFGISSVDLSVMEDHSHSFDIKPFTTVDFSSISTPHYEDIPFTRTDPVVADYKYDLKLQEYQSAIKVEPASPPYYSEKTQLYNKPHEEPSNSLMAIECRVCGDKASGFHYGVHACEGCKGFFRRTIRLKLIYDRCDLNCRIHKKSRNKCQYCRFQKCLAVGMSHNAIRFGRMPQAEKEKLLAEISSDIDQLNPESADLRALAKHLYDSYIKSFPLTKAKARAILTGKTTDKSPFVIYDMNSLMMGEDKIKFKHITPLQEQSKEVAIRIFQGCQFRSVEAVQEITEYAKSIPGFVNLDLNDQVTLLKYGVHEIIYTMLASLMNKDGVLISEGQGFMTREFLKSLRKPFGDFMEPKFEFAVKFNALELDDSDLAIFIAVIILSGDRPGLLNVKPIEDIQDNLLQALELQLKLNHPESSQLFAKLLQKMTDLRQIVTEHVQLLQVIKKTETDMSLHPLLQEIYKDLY
How it was run: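 HepG2 cells transiently transfected with multiplexed GAL4-UAS reporter units and exogenous chimeric NR-Gal4 proteins; reporter mRNA quantified after 24 h compound exposure by RT-PCR, fluorescent labelling, HpaI digestion and capillary electrophoresis; gain-of-signal fitted versus DMSO baseline.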

[18] = target: human RAR-related Orphan Receptor beta (RORb), RORB (gene 6096) (UniProt Q92753); assay: ATG_RORb_TRANS: Attagene TRANS-FACTORIAL HepG2 Assay for human RAR-related Orphan Receptor beta (RORb) (AID 2283010)
human RAR-related Orphan Receptor beta (RORb), RORB (gene 6096), sequence (Q92753 whole entry, looked up, the tested form may be a part): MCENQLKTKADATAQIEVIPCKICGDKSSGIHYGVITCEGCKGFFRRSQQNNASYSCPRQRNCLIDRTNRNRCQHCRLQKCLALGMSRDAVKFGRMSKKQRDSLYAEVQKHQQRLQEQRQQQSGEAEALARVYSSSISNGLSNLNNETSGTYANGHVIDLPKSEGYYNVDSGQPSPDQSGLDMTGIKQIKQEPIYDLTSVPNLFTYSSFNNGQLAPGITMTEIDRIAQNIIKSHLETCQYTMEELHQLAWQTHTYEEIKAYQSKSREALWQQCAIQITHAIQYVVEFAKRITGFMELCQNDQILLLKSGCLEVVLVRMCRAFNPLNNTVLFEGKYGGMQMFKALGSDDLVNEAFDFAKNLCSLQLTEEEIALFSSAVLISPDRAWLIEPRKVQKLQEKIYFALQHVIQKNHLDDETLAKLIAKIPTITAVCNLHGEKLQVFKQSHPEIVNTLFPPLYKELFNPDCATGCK
How it was run: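 HepG2 cells were transiently transfected with multiplexed GAL4-UAS reporter units expressing chimeric nuclear receptor–GAL4 proteins, then dosed for 24 h. Reporter mRNA was quantified by RT-PCR with fluorescent labelling and capillary electrophoresis; gain of signal was fitted relative to DMSO.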

[19] = CCTE_Harrill_HTTr_Viability_MCF7: CCTE's 6-hour Cell Viability Assessment for the High-Throughput Transcriptomics (HTTr) Platform, in MCF-7 cells cultured in DMEM + 10% fetal bovine serum, Harrill Lab (AID 2284010; active = hit-call score of the fitted dose curve at least 0.9, where 1 is the maximum; inactive = score below 0.9)
How it was run: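 Membrane integrity was scored by high-content imaging of propidium iodide dye exclusion after a 6 h exposure across an eight-point dilution series. Data were fitted bidirectionally relative to DMSO as negative control and baseline.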

[20] = CCTE_Harrill_HTTr_Apoptosis_MCF7: CCTE's 6-hour Apoptosis Assessment for the High-Throughput Transcriptomics (HTTr) Platform, in MCF-7 cells cultured in DMEM + 10% fetal bovine serum, Harrill Lab (AID 2284011; active = hit-call score of the fitted dose curve at least 0.9, where 1 is the maximum; inactive = score below 0.9)
How it was run: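 Read-out: CellEvent Caspase 3/7 Green signal by high content imaging, gain-of-signal indicating apoptosis. MCF-7 cells, DMEM + 10% FBS, eight-point dilution series, 6 h exposure. Curves fitted bidirectionally relative to DMSO negative control.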

Measured: AC50

CCCCCCC(O)CCCCCCCCCCC(=O)OC (configuration not stated)
inactive: [1] | [2] | [3] | [4] | [5] | [6] | [7] | [8] | [9] | [10] | [11]

c1cc[c]([Bi]([c]2ccccc2)[c]2ccccc2)cc1
inactive: [1] | [12] | [7]
active: [4] 37.9 µM

NC(=O)c1ccc(N)cc1
inactive: [13] | [1] | [3] | [12] | [4] | [14] | [7] | [10]

O=C(O)c1cc(Cl)cc(Cl)c1O
active: [17] 100 µM
not listed: [1] | [2] | [3] | [5] | [12] | [13]
inactive: all other assays above

CC1=NN(c2cc(Cl)c(S(=O)(=O)O)cc2Cl)C(=O)C1N=Nc1ccc(S(=O)(=O)O)cc1 (configuration not stated)
inactive: [3] | [12] | [4] | [18] | [6] | [7] | [8] | [10]

F[B-](F)(F)F
inactive: [3] | [4] | [18] | [5] | [11]

CN(C)CCCN1c2ccccc2CCc2ccc(Cl)cc21
active: [10] 73.9 µM | [19] 66.7 µM | [20] 45.5 µM
inactive: [2] | [4] | [16] | [17] | [6] | [10]

C1=CCC=C1
inactive: [5] | [6]

CCOC(=O)c1ccccc1
active: [2] 27.9 µM | [11] 50 µM
inactive: [15] | [3] | [12] | [4] | [17] | [18] | [14] | [9] | [10]
